PfHsp90 yeast 2: inhibits growth of yeast expressing Plasmodium falciparum Hsp90 | inhibition, % at 9.4 µM | 0.32% of 310,000 active | S. cerevisiae expressing PfHsp90, BacTiter-Glo ATP, 48 h; yeast lacking PDR1 and PDR3 efflux regulators;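 active = every replicate shows inhibition above about 80%, whatever the replicate mean, limit read from the data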;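 also: 0% = DMSO neutral controls and 100% = 20 µM radicicol positive controls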
NALP1 inh: blocks the NALP1 inflammasome reconstituted in yeast. S. cerevisiae NALP1/ASC/caspase-1 growth, X-gal OD620, 72 h. inhibition, % at 10 µM. 0.61% of 280,000 active. AID 2071; in the data active = inhibition mostly above about 24%, no sharp cut-off; inactive = mostly below about 32%
tim10-1 inh: growth inhibitors of tim10-1 mutant yeast; S. cerevisiae tim10-1 ts strain growth, BacTiter-Glo, 24 h; inhibition, % at 20 µM; 2.2% of 330,000 active;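 active = inhibition of at least 40%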;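 also: mutant grown at 25 °C; 0% = DMSO wells with yeast and 100% = wells holding no yeast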
tim23-1 inh: inhibits growth of tim23-1 mutant yeast; AID 463212; 1.3% of 330,000 active; S. cerevisiae tim23-1 growth, BacTiter-Glo luminescence, 24 h; inhibition, % at 20 µM;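 active = growth inhibition of the mutant yeast at or above 50%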;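 also: temperature-sensitive mutant grown at 25 °C; plate controls were DMSO-treated mutant yeast for no effect and medium wells lacking yeast for full effect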
NALP3 yeast inh: inhibitors of NALP3 inflammasome in yeast. Yeast reconstituted NLRP3/ASC/caspase-1, beta-gal luminescence, 24 h. inhibition, % at 10 µM. 0.39% of 330,000 active. AID 2825;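 active = inhibition of 50% or more; inactive = inhibition below 50%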;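 also: plate controls were induced DMSO wells for no effect and uninduced yeast grown without galactose for full effect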
TIM10 inh: TIM10 yeast growth inhibition; S. cerevisiae TIM10 strain growth, BacTiter-Glo luminescence, 24 h; inhibition, % at 10 µM; 1.4% of 330,000 active;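 active = inhibition of 40% or more at the single tested concentration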;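 also: wild-type TIM10 isogenic control strain grown at permissive 25 °C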
NALP3 yeast conf: confirmation of NALP3 inhibitors in yeast | yeast expressing human NALP3, luminescence | AID 435006 | inhibition, % at 10 µM | 81% of 1,300 active | shares compounds with NALP3 yeast inh; in the data active = inhibition above about 48%
Casp1-ASC yeast: counter-screen for NALP3 inhibitors: yeast caspase-1-ASC | shares compounds with NALP3 yeast inh | yeast expressing Caspase-1-ASC, luminescence counter screen | inhibition, % at 10 µM | 66% of 1,000 active | AID 488784
NALP3 retest: retest-confirmed inhibitor of NALP3 in yeast | shares compounds with NALP3 yeast inh | yeast expressing human NALP3, luminescence read-out | inhibition, % at 10 µM | 53% of 1,000 active | AID 488794
Starred values were filed as active, the others as inactive; . = not tested or not shown. A selection: hits, their analogues and other compounds. The true share with any hit is near 4.1%. Rule as the data show it, unless noted: active = inhibition above about 50%; inactive = the rest.

SMILES	PfHsp90 yeast 2	NALP1 inh	tim10-1 inh	tim23-1 inh	NALP3 yeast inh	TIM10 inh	NALP3 yeast conf	Casp1-ASC yeast	NALP3 retest
Cc1coc2cc3oc(=O)c(CC(=O)N[C@@H](CC(C)C)C(=O)O)c(C)c3cc12	-21	14	10	14	14	2	.	.	.
Nc1ccc(Br)c2cccnc12	.	-9	24	-7	14	15	.	.	.
C=C(Cl)COc1ccc2c(CC)cc(=O)oc2c1	-11	2	14	21	51*	-19	44	64*	56*
Cc1onc(-c2ccccc2Cl)c1C(=O)N1C=CC(C(F)(F)F)=NCC1	1	58*	7	21	50*	13	66*	45	53*
C[C@]12CCC3C(CC[C@H]4CC(O)CC[C@]34C)C1CC/C2=N/O (stereo partly drawn)	-4	30	-13	3	51*	-12	73*	71*	55*
COC(C(=O)N1CCC(n2nccc2NC(=O)C2CC2)CC1)c1ccccc1 (stereo not drawn)	11	20	6	6	4	6	.	.	.
O=[N+]([O-])c1cccc(S(=O)(=O)N2CN(c3ccc(Br)cc3)c3nc4ccccc4nc32)c1	.	.	18	30	12	4	.	.	.
COc1cc(C(C[N+](=O)[O-])c2c(N)n(C)c(=O)n(C)c2=O)ccc1O (stereo not drawn)	-6	-4	-4	48	50*	28	32	.	.
CCCCCC(=O)N1CCN(CCN=CC2=C(O)CC(c3ccc(OC)c(OC)c3)CC2=O)CC1 (stereo not drawn)	7	5	14	11	58*	15	66*	43	37
CCOC(=O)c1c(NC(=O)CC)sc(C(=O)N2CCCCC2)c1C	4	-1	-3	0	26	-4	.	.	.
Clc1ccc(SCc2cc(N3CCOCC3)nc(-c3ccccn3)n2)cc1	-22	10	21	3	51*	20	57*	55*	54*
COC(=O)Cn1nc(-c2ccccc2)c2ccccc21	9	103*	26	24	97*	24	99*	99*	98*
Cc1ccc(-c2cc3nc(-c4ccccc4)cc(N4CCC5(CC4)OCCO5)n3n2)cc1	-15	1	19	24	12	13	.	.	.
Cc1cccc(N2CCN(C(=O)C3(S(=O)(=O)c4ccc(Cl)cc4)CC3)CC2)c1C	-6	2	-28	-5	-16	-2	.	.	.
O=C(NCCC1=CCCCC1)c1ccc([N+](=O)[O-])cc1	18	39	11	9	58*	8	22	.	.
COc1ccccc1CNc1ncccc1[N+](=O)[O-]	26	24	-5	1	50*	6	48*	37	39
Cc1cc(C)c(C(=O)/C=C/c2cccs2)c(=O)[nH]1	-18	5	14	14	-1	-4	.	.	.
Oc1ccc(N=Nc2n[nH]c(-c3ccccc3)n2)cc1	33	17	-12	-11	21	-3	.	.	.
CC1CCN(S(=O)(=O)c2cccc(-c3cn4cc(Cl)ccc4n3)c2)CC1	31	2	20	34	64*	26	75*	38	33
COc1cccc(CC(=O)OCC(=O)NC(C)c2ccc(F)cc2)c1 (stereo not drawn)	5	.	7	4	2	-2	.	.	.
O=C1c2cccc(O)c2C(=O)c2c(O)cccc21	.	76	22	44	60*	27	64*	.	.
Cc1cccc(C(=O)Oc2ccc(/C=N/NC(=O)Cc3ccc([N+](=O)[O-])cc3)cc2)c1	-5	2	-2	-8	3	-12	.	.	.
O=c1cc(CSc2ccc(Cl)cc2)nc(-c2ccccc2)[nH]1	-17	11	15	18	17	26	.	.	.
O=C1c2ccccc2C(=O)c2[nH]cnc21	-9	14	.	.	.	.	.	.	.
CC1(C)C2CC[C@]3(C)C(CC=C4[C@@H]5C[C@@](C)(CO)[C@@H]6C[C@@]5(CC[C@]43C)C(=O)O6)[C@@]2(C)CC[C@@H]1O (stereo partly drawn)	.	.	-17	-4	55*	-31	58*	28	30

Screening data deposited in PubChem by several laboratories.
